Source: ChEMBL document CHEMBL3433997, “St. Jude Leishmania screening dataset” (2016)

Molecular target: Solute carrier family 2, facilitated glucose transporter member 1 (Homo sapiens) (UniProt P11166)
Assay: ST_JUDE_LEISH: Cytotoxicity at 2uM final concentration against transgenic Leishmania Mexicana promastigotes LmGLUT1 that are glucose transport deficient and complemented with the human glucose transporter GLUT1. Activity is measured by DNA content using SYBR green in vitro
Format: functional

Sequence of Solute carrier family 2, facilitated glucose transporter member 1 (Homo sapiens) (P11166 whole entry): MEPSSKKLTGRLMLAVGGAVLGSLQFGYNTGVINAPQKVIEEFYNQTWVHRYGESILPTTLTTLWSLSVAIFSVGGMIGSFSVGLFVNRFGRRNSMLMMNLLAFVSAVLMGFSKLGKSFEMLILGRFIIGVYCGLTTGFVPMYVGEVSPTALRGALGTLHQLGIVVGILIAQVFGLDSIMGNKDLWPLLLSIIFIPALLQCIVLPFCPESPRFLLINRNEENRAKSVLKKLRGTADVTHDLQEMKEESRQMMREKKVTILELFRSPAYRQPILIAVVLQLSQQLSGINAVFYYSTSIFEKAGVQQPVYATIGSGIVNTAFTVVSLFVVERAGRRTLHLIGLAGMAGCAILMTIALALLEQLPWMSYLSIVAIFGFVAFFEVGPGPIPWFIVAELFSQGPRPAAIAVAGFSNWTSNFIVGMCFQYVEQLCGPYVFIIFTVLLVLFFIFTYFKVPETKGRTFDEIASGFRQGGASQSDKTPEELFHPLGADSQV

| SMILES | inhibition [%] |
| --- | --- |
| CN(C)CCOc1cccc(-c2cnc(N)c(-c3nc4cc(S(C)(=O)=O)ccc4[nH]3)c2)c1 | 1.53 |
| c1ccc(COc2ccc(Nc3ncnc4cnc(-c5ccc(CN6CCCCC6)o5)cc34)cc2)cc1 | 1.44 |
| COc1ccc(NS(=O)(=O)c2ccc(C(=O)Nc3ccc(C(F)(F)F)cc3)cc2)cc1N1CCN(CC2CC2)CC1 | 0.55 |
| COc1ccccc1NC(=O)OC(COc1ccc(N)cc1)CN1CC=C(c2ccccc2)CC1 (centres undefined) | 0.46 |
| O=C(Nc1cc(C(F)(F)F)cc(C(F)(F)F)c1)N1CCC(CCN2CCC(c3c[nH]c4ccccc34)CC2)CC1 | 5.87 |
| Cc1ccc(C(CC(=O)Nc2nccs2)c2ccc(OC(C)C)cc2)cc1 (centres undefined) | -1.83 |
| O=C1CCCN1CCCNCc1cccc(-c2cccc(-c3nc4cc(C(F)(F)F)ccc4[nH]3)c2)c1 | 4.47 |
| CC(C)NCc1ccc(-c2ccc(NC(=O)c3cccc(C#N)c3)cc2)cc1 | 1.38 |
| NC1CCN(CCNCc2cccc(-c3ccc(-c4nc5cc(C(F)(F)F)ccc5[nH]4)cc3)c2)C1 (centres undefined) | 2.65 |
| CN1CCN(c2cc3c(cc2Cl)CCN3C(=O)Cc2ccc(NC(=O)Nc3cccc4ccccc34)cc2)CC1 | 0.87 |
| CCCCCN1CCCC1CNS(=O)(=O)c1cccc(C(=O)Nc2cccc(C#N)c2)c1 (centres undefined) | 2.62 |
| c1cc(CNCCc2ccncc2)cc(-c2ccc(-c3nc4ccccc4[nH]3)cc2)c1 | 1.46 |
| CCOc1cc(C)ccc1C1CCN(CCCCNC(=O)c2cccc(-c3ccc(C(F)(F)F)cc3)c2)CC1 | 1.54 |
| Cc1cc(F)ccc1Oc1nc(Nc2ccc(N3CCOCC3)c(F)c2)nc2c1S(=O)(=O)CCC2 | 6.48 |
| O=C(NCc1cccc2ccccc12)[C@@H]1CCCN1C(=O)c1ccc(O)c(-c2ccc(Cl)c(Cl)c2)c1 | 3.99 |
| Cc1nc(C)c(-c2ccc(Cl)cc2)c(O)c1I | 4.26 |
| O=S(=O)(Nc1ccc(CCN2CCC(N3CCCCC3)CC2)cc1)c1ccccc1C(F)(F)F | 13.5 |
| COc1ccc(F)cc1-c1ccccc1CNC(=O)c1cnn(-c2ccc([N+](=O)[O-])cc2)c1C(F)(F)F | 2.16 |
| COc1cc(Cc2cnc(N)nc2N)cc(OCCCC#N)c1OC | 0.61 |
| CN(CCCCNC(=O)/C=C/c1ccccc1)C1CC2(CCN(C(=O)OC(C)(C)C)CC2)c2ccccc21 (centres undefined) | 3.4 |

| SMILES | inhibition [%] |
| --- | --- |
| CCCc1ccc(-c2csc(NC(=O)c3ccc([N+](=O)[O-])o3)n2)cc1 | 78.4 |
| CN(C)CCC1CCCc2ccc(NC(=O)Nc3ccc(-c4ccncc4)c4ccccc34)cc21 (centres undefined) | 4.29 |
| C=CC[C@H](NC(=O)c1ccc(NS(=O)(=O)c2ccc3nc(N)[nH]c(=O)c3c2)cc1)C(=O)OCCCC | 0.58 |
| Fc1ccc2[nH]c(-c3ccc(-c4cccc(CN5CCCCC5)c4)cc3)nc2c1 | 1.59 |
| O=S(=O)(c1ccccc1OC(F)(F)F)C1CC2CCC(C1)N2S(=O)(=O)c1cccc(C(F)(F)F)c1 (centres undefined) | 0.7 |
| CN1CCCc2ccc(NC(=O)C=Cc3ccc(-c4ccc(F)cc4F)o3)cc2C1 | 0.88 |
| CCOc1ccc2ccccc2c1CNCCCCCCNCc1c(OCC)ccc2ccccc12 | 7.3 |
| CCS(=O)(=O)Nc1ccc2c(c1)/C(=C(/Nc1ccc(CN3CCCCC3)cc1)c1ccccc1)C(=O)N2 | 83.1 |
| Nc1ncc(-c2ccc(Cl)c(Cl)c2)c(N)n1 | 0.86 |
| O=C(NCCN1CCCC1)N1CCCN(c2ncnc3cc(-c4ccc(Cl)cc4)sc23)CC1 | 0.21 |
| Cc1nnc2c(NC(=O)NC3CCCC3)cc3cc(-c4ccc(CN5CCCCC5)cc4)ccc3n12 | 1.79 |
| O=C(/C=C/c1ccc(Cl)c(Cl)c1)NCCCCCN1CCC(NC(=O)Nc2cc(Cl)ccc2Cl)CC1 | 9.69 |
| CCN(CC)CCNc1ccnc2ccc3ccccc3c12 | 1.6 |
| Cc1cc(N(C)C2CCN(C)C2)nc(Nc2ccc(Cl)cc2)n1 (centres undefined) | 7.55 |
| CCOC(=O)c1cnc2c(OC)cc(OC)c(Cl)c2c1Nc1ccccc1 | 5.44 |
| FC(F)(F)Oc1ccc(-c2cnc3ccc(NCc4ccncc4)nn23)cc1 | 2.41 |
| CCOC(=O)c1cnc2c(C(F)(F)F)cccc2c1Nc1ccc(O)cc1 | 10.8 |
| OC(CNCc1cccc(Oc2ccc(Cl)cc2)c1)c1cccc(C(F)(F)F)c1 (centres undefined) | 1.7 |
| CCC(CC)C(CC(=O)NC(C)(C)CCc1ccccc1OC)Nc1ccc(C#N)c2ccccc12 (centres undefined) | 4.46 |
